Test results: ChEMBL document CHEMBL2218924, “A broad activity screen in support of a chemogenomic map for kinase signalling research and drug discovery” (Biochem J, 2013)

What follows are compounds tested against Death-associated protein kinase 1 (Homo sapiens) (UniProt P53355). Details: at 1 µM.
Death-associated protein kinase 1 (Homo sapiens), sequence (P53355 whole entry, looked up): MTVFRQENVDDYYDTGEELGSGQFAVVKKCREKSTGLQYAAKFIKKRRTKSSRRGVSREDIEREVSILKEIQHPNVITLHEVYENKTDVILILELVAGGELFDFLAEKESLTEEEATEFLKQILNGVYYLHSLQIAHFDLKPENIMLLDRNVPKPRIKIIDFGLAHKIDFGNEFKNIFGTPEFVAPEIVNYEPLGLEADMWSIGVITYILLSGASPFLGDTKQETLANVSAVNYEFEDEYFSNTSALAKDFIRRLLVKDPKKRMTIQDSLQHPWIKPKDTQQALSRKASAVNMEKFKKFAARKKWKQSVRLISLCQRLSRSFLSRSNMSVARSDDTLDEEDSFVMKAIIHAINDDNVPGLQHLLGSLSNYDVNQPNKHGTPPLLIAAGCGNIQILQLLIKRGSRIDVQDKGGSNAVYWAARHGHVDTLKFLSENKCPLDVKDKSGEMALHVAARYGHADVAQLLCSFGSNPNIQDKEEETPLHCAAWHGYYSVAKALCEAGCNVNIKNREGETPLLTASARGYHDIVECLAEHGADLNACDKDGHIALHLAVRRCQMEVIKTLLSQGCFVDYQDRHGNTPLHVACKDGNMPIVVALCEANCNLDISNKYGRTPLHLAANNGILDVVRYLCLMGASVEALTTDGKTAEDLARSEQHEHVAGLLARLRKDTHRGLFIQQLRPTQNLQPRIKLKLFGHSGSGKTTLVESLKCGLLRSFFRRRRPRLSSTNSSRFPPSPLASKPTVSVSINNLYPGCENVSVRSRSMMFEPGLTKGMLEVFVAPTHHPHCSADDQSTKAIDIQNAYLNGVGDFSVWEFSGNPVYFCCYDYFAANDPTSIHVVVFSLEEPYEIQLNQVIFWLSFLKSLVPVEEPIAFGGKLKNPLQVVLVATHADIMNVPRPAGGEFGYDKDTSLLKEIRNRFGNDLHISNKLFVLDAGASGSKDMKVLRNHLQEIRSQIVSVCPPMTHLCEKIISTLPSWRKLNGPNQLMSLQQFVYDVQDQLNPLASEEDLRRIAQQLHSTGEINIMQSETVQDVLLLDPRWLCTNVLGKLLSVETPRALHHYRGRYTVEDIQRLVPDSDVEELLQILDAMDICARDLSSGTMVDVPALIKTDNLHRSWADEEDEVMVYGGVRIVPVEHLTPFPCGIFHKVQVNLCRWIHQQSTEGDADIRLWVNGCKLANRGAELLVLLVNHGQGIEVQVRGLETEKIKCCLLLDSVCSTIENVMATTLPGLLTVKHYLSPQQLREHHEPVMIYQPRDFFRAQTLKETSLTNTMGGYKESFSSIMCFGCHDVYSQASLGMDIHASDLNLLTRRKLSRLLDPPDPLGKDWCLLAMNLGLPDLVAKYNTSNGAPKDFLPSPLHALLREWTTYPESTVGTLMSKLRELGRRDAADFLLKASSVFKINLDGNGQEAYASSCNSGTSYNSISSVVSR
With `COc1cc2ncc(-c3ccccc3)nc2cc1OC` the residual activity was 87%.
For `O=C(c1ccccc1)c1ccc(N2CCOCC2)cc1O`, the residual activity was 97%.
`O=c1cc(-c2cccc3c2Sc2ccccc2S3)oc(N2CCOCC2)c1` was tested, and the residual activity was 91%.
Work on `COc1cc2nccc(Oc3ccc(NC(=S)NC(=O)c4ccccc4C)cc3)c2cc1OC` yielded a residual activity of 81%.
`CC(C)c1nn(-c2c(Cl)cccc2Cl)c2nc(Cc3ccc(OCCO)cc3)[nH]c(=O)c12` gave a residual activity of 94%.
`c1ccc2c(-c3ccncc3)c[nH]c2c1` gave a residual activity of 85%.
With `CCCC(=O)Oc1ccc2[nH]c(C(=O)c3cc4ccccc4[nH]3)cc2c1` the residual activity was 83%.
For `Oc1c2ccccc2c2c3c(cccc13)N=N2`, the residual activity was 91%.
With `COc1cc2ncnc(Nc3ccc(Oc4ccccc4)cc3)c2cc1OC` the residual activity was 100%.
`C[C@@H](N)[C@H]1CC[C@H](C(=O)Nc2ccncc2)CC1` gave a residual activity of 102%.
`COc1ccc(OC)c2c(=S)c3ccccc3[nH]c12` was tested, and the residual activity was 95%.
For `CN(C)c1ccc(/C=C2\C(=O)Nc3ccccc32)cc1`, the residual activity was 102%.
Compound `CC(C)n1cnc2c(NCc3ccccc3)nc(NCCCO)nc21` has a residual activity of 83%.
In the case of `CC(=O)O/N=C1\C(=C2\C(=O)Nc3cc(Br)ccc32)Nc2ccccc21`, the residual activity is reported as 98%.
`O=C1c2ccccc2-[n+]2ccc3c([nH]c4ccccc43)c21` showed a residual activity of 86%.
For `N#CC(C#N)=C(N)/C(C#N)=C/c1ccc(O)cc1`, the residual activity was 85%.
Work on `N#Cc1cnc2cnc(NCc3cccnc3)cc2c1Nc1ccc(F)c(Cl)c1` yielded a residual activity of 69%.
Work on `Nc1cccc(-c2cc3c(Oc4cccc(O)c4)ncnc3[nH]2)c1` yielded a residual activity of 89%.
Compound `CN(C)CCCn1cc(C2=C(c3c[nH]c4ccccc34)C(=O)NC2=O)c2ccccc21` has a residual activity of 106%.
`COc1cc2ncnc(N3CCN(C(=O)Nc4ccc(Oc5ccccc5)cc4)CC3)c2cc1OC` showed a residual activity of 90%.
With `O=C(O)/C=C/c1cc(Br)c(Br)c(Br)c1Br` the residual activity was 86%.
With `CCN(CC)CCCCN1c2ccccc2Oc2ccc(Cl)cc21` the residual activity was 107%.
With `O=C1Nc2cc(Br)ccc2/C1=C1/Nc2ccccc2/C1=N\O` the residual activity was 80%.
For `O=C1NC(=O)c2c1c1c3ccccc3[nH]c1c1[nH]c3cc(Br)ccc3c21`, the residual activity was 85%.
Work on `c1ccc(-c2n[nH]c3c2oc2ccccc23)cc1` yielded a residual activity of 94%.
`Cc1nc(-c2ccccc2)c(-c2ccncc2)o1` showed a residual activity of 81%.
`O=c1cc(N2CCOCC2)oc2c1ccc1ccccc12` gave a residual activity of 90%.
In the case of `COc1cc2ncnc(Nc3cccc(Cl)c3)c2cc1OC`, the residual activity is reported as 104%.
With `Oc1ccc(Nc2nc(-c3ccc(Cl)cc3)cs2)cc1` the residual activity was 90%.
`Oc1ccc(-c2nc(-c3ccc(F)cc3)c(-c3ccncc3)[nH]2)cc1` gave a residual activity of 92%.
`COc1ccc(Cl)cc1NC(=O)Nc1cc(C)nc2ccccc12` was tested, and the residual activity was 94%.
